This note sets out measurements from PubChem BioAssay (Tox21).

Unmarked numbers belong to inactive results. Records with an inconclusive call do not appear. Activity calls are given as the source filed them. Unless noted, calls follow the shape of the dose curve; as a rule, active = well fitted curve in the direction sought with a large enough effect in the repeat runs; inconclusive = weak or mixed curves; inactive = no such curve, though single readings can be large; an effect the other way counts as inactive or inconclusive.

A short description of assay [1]: qHTS assay to identify small molecule agonists of the estrogen receptor alpha (ER-alpha) signaling pathway in the presence of an antagonist - cell viability counter screen (AID 1259386).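 Also: cells exposed to compounds for 22 h at 37 °C before the viability read; nearly all actives have a fitted effect of over 30% in size.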 Also: potency is read from the fitted curve at half-maximal effect. As to activity change, negative = cytotoxicity: series mostly up to about 92 µM. In outline: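 Cytotoxicity was measured in parallel with the ERE-luciferase agonist screen, in the same wells. The cells were VM7Luc4E2, which endogenously express ER-alpha, and treatment was with compounds plus 10.0nM ICI-182,780 for 22hr.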
(In general: Quantitative high-throughput screening tests each substance at several concentrations.)

Assay [2] has as its target Progesterone receptor (Homo sapiens) (UniProt P06401). The assay is described as follows: qHTS assay to identify small molecule agonists of the progesterone receptor (PR) signaling pathway (AID 1346784; calls by dose curve; also: nearly all actives have a fitted effect of over 30% in size). In outline: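 Fluorescence from LiveBLAzer B/G FRET substrate cleavage (2 hr, RT) reported PR activation in PR-UAS-bla HEK 293T cells treated 16 hr at 37C/5% CO2 with compounds; medium contained 2% charcoal-stripped FBS.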

A short description of assay [3]: qHTS assay to identify small molecule antagonists of the progesterone receptor (PR) signaling pathway - cell viability counter screen (AID 1346798). Also: series mostly up to about 92 µM; nearly all actives have a fitted effect of over 50% in size. The method, boiled down:
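CellTiter-Glo luminescence; PR-UAS-bla HEK293T, 3,000 cells/well; compound + R5020, 16 hr, 37C/5% CO2; 30 min RT before read.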

Assay [4] can be described thus: qHTS assay to identify small molecule antagonists of the TGF-beta/Smad signaling pathway - cell viability counter screen (AID 1346824). Also: nearly all actives have a fitted effect of over 50% in size. In outline:
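SBE-bla HEK 293T cells, incubated overnight, then compound plus 0.25 ng/mL TGF-beta1 (stock added) for 5 hr at 37 C. Viability was read in the same wells by CellTiter-Glo luminescence after 30 min at room temperature.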

Assay [5] is described as follows: qHTS assay to identify small molecule agonists of the TGF-beta/Smad signaling pathway - cell viability counter screen (AID 1346829). Also: top concentration of the series differs between compounds; nearly all actives have a fitted effect of over 45% in size. In outline: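 Same-well cytotoxicity: CellTiter-Glo added after the 2 hr room-temperature beta-lactamase substrate step, luminescence measured 30 min later; cells had 5 hr of compound at 37 C.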
Assay [6] deals with Thyrotropin-releasing hormone receptor (Homo sapiens) (UniProt P34981). The assay is described as follows: qHTS assay to identify small molecule antagonists of the thyrotropin-releasing hormone receptor (TRHR) signaling pathway (AID 1346877; active = well fitted inhibition curve with a large enough effect in the repeat runs, not every such curve was filed as active; also: series mostly up to about 51 µM). The method, boiled down:
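Antagonism is measured as suppression of the calcium response to 1 nM TRH in TRHR-HEK293 cells that have been dye-loaded for 2 h at 37 °C after overnight plating. Each compound is tested at 15 concentrations in triplicate.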

The target is the same in assay [7]. The assay is described as follows: qHTS assay to identify small molecule agonists of the thyrotropin-releasing hormone receptor (TRHR) signaling pathway (AID 1346891; calls by dose curve;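 also: HEK293 cells expressing TRHR with calcium dye readout; series mostly up to about 58 µM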). The method, boiled down:
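Compounds were tested as agonists at 15 concentrations, in triplicate, on TRHR-Hek293 cells; calcium-sensitive dye fluorescence was recorded for 3 min following addition.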

Assay [8] can be described thus: Caspase-3/7 induction in HepG2 cells by small molecules, qHTS assay (AID 1346978). Also: nearly all actives have a fitted effect of over 15% in size. The method, boiled down:
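Wild-type HepG2 cells, 2,000/well, settled 5 hr at 37 C and 5% CO2, then compound-treated for 17 hr; caspase-3/7 activity read by luminescent Caspase-Glo 3/7 after 30 min at room temperature.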

Assay [9] can be described thus: Caspase-3/7 induction in CHO-K1 cells by small molecules, qHTS cell viability counter screen (AID 1346979). Also: nearly all actives have a fitted effect of over 35% in size. Also: potency is read from the fitted curve at half-maximal effect. The method, boiled down: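 Viability readout by fluorescence (CellTiter-Fluor) on wild-type CHO-K1 cells exposed for 16hr at 37C and 5% CO2 to compounds delivered in DMSO; reagent incubated 1hr before reading.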
Assay [10] can be described thus: Caspase-3/7 induction in CHO-K1 cells by small molecules, qHTS assay (AID 1346980). Also: nearly all actives have a fitted effect of over 15% in size. The method, boiled down:
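Wild-type CHO-K1 cells exposed to compounds for 17hr at 37 C, 5% CO2. Caspase-3/7 activity then measured by Caspase-Glo 3/7 luminescence after 30min at room temperature.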

The nature of assay [11]: Caspase-3/7 induction in HepG2 cells by small molecules, qHTS cell viability counter screen (AID 1346981). Also: nearly all actives have a fitted effect of over 30% in size. Also: potency is read from the fitted curve at half-maximal effect. As to activity change, negative = cytotoxicity: series mostly up to about 92 µM. In outline:
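Cell viability is measured as a cytotoxicity counter screen alongside the Caspase-Glo 3/7 readout in identical wells. Wild-type HepG2 cells are treated with test compounds for 16 hr at 37 C before CellTiter-Fluor addition and a 1-hr incubation.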

The target of assay [12] is Nuclear receptor subfamily 1 group I member 2 (Homo sapiens) (UniProt O75469). The assay is described as follows: Human pregnane X receptor (PXR) small molecule agonists, qHTS assay (AID 1346982). Also: nearly all actives have a fitted effect of over 35% in size. In outline: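 Cells: HepG2 stably carrying PXR-Luc. Medium held 5% charcoal-stripped FBS. Compounds in DMSO added after 5 hr plating, incubated 24 hr, then luminescence quantified with ONE-Glo.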

Assay [13] addresses Nuclear receptor subfamily 1 group I member 2 (Rattus norvegicus) (UniProt Q9R1A7). The assay is described as follows: Rat pregnane X receptor (rPXR) activation by small molecules, qHTS assay (AID 1346983). Also: nearly all actives have a fitted effect of over 20% in size. The settings on record: rPXR luciferase reporter cells, One-Glo luminescence, 24 h; max activation: active compounds read high. The method, boiled down: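 Cell-based rPXR activation assay: rPXR cells, 2,000 per well, rested 5hr at 37 C, then exposed to compounds in DMSO for 24 hr at 37 C. Luciferase activity read by One-Glo luminescence after 30 min at room temperature.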

The target of assay [14] is Nuclear receptor subfamily 1 group I member 2 (Homo sapiens) (UniProt O75469). The assay is described as follows: CYP3A4 induction through human pregnane X receptor (PXR) by small molecules, qHTS assay (AID 1346984). Also: nearly all actives have a fitted effect of over 40% in size. The method, boiled down: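 Quantitative HTS in DPX-2 cells, i.e. HepG2 transfected with PXR response element and CYP3A4-promoter luciferase. Compounds in DMSO incubated 24hr at 37C; then P450-Glo CYP3A4 substrate, 3uM final, 3hr; One-Glo luminescence.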

Assay [15] shares this target. The experiment in a line: Human pregnane X receptor (PXR) activation by small molecules, qHTS assay (AID 1346985). Also: nearly all actives have a fitted effect of over 40% in size. In outline: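 DPX-2 cells (HepG2 co-transfected with a PXR response element and a CYP3A4-promoter luciferase construct) were seeded at 2,000 per well, rested 5 hr at 37C, then exposed to DMSO-dissolved compounds for 24 hr. Activation was read as luciferase luminescence.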

Assay [16] addresses Cytochrome P450 2D6 (Homo sapiens) (UniProt P10635). The experiment in a line: Cytochrome P450 Family 2 Subfamily D Member 6 (CYP2D6) small molecule antagonists: luciferase reporter qHTS assay (AID 1671196). Also: nearly all actives have a fitted effect of over 50% in size. Also: potency is read from the fitted curve at half-maximal effect. The method, boiled down: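 Enzyme and proluciferin substrate were first combined with test chemical for 10 min at room temperature. Adding NADPH regeneration solution started a 1 h reaction, stopped with luciferin detection reagent and read by luminescence 20 min later.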
(In general: In a reporter assay the amount or activity of a reporter protein is the signal.)

Assay [17] can be described thus: qHTS assay to identify small molecule agonists of the progesterone receptor (PR) signaling pathway - cell viability counter screen (AID 1346799; calls by dose curve; also: nearly all actives have a fitted effect of over 45% in size). In outline:
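In parallel with the beta-lactamase readout, cytotoxicity toward PR-UAS-bla HEK293T cells was measured by CellTiter-Glo luminescence following 16 hr compound incubation in 2% charcoal-stripped FBS medium.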

A short description of assay [18]: qHTS assay to identify small molecule agonists of the TGF-beta/Smad signaling pathway (AID 1346859; active = well fitted activation curve with a large enough effect in the signal ratio in the repeat runs, not every such curve was filed as active; the % refers to the signal ratio; also: series mostly up to about 77 µM). The method, boiled down:
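After overnight seeding, SBE-bla HEK 293T cells are dosed with compounds in DMSO and kept 5 hr at 37 C, 5% CO2. LiveBLAzer-type FRET substrate is then applied for 2 hr at room temperature.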

Assay [19] in a line: Human pregnane X receptor (PXR) small molecule agonists, qHTS cell viability counter screen (AID 1346977). Also: nearly all actives have a fitted effect of over 50% in size. Also: potency is read from the fitted curve at half-maximal effect. In outline: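 Viability counter screen: CellTiter-Fluor signal in PXR-Luc HepG2 cells, 24hr compound exposure, 37C, 5% CO2.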
% is scaled to controls: 0 for no effect and ±100 for the full control effect.

Progesterone receptor (Homo sapiens), sequence (P06401 whole entry, looked up): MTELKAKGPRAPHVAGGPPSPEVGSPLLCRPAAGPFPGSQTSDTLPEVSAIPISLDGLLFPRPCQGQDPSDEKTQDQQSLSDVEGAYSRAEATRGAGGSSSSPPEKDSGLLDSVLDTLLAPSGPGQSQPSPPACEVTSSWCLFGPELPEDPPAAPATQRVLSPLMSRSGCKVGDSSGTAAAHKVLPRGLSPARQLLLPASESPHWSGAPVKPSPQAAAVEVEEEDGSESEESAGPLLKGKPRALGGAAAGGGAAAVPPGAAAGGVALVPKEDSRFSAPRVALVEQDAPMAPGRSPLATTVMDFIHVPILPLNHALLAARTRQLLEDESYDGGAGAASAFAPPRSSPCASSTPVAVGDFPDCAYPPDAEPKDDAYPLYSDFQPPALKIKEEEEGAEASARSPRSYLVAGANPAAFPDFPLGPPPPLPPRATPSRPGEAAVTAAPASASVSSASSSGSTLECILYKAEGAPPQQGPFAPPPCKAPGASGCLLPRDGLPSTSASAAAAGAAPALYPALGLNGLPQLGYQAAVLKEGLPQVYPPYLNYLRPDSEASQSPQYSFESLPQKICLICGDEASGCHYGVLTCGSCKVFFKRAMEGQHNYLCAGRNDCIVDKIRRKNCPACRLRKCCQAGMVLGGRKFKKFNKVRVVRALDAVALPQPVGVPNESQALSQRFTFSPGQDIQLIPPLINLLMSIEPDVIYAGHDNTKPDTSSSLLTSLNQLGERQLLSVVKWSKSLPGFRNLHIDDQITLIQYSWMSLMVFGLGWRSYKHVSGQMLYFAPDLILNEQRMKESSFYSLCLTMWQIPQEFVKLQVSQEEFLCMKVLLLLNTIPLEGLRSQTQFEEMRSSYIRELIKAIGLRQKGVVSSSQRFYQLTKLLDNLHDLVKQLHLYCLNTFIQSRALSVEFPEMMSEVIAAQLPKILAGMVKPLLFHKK
Cytochrome P450 2D6 (Homo sapiens), sequence (P10635 whole entry, looked up): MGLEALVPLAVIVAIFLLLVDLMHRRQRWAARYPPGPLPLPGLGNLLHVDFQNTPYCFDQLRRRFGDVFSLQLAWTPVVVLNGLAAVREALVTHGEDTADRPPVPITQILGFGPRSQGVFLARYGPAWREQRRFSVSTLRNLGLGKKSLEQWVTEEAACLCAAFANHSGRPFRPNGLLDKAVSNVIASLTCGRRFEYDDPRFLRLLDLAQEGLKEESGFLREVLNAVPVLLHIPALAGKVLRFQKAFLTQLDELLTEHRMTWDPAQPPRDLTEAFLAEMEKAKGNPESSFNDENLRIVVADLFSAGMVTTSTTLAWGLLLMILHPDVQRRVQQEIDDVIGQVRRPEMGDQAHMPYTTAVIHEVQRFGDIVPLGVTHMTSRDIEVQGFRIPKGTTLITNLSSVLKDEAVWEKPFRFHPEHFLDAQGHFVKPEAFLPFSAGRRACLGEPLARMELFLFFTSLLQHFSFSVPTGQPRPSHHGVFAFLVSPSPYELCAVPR
Thyrotropin-releasing hormone receptor (Homo sapiens), sequence (P34981 whole entry, looked up): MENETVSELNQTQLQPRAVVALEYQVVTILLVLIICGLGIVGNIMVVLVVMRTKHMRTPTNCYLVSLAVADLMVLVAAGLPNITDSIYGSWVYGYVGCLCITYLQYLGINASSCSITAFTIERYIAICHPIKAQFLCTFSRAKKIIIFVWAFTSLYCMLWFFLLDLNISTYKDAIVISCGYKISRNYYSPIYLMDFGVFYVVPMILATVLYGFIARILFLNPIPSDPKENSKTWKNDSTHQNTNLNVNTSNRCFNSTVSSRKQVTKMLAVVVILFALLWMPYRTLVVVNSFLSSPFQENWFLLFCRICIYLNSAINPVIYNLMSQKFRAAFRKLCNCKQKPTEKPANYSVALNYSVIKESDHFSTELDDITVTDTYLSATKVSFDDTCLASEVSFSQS
Nuclear receptor subfamily 1 group I member 2 (Homo sapiens), sequence (O75469 whole entry, looked up): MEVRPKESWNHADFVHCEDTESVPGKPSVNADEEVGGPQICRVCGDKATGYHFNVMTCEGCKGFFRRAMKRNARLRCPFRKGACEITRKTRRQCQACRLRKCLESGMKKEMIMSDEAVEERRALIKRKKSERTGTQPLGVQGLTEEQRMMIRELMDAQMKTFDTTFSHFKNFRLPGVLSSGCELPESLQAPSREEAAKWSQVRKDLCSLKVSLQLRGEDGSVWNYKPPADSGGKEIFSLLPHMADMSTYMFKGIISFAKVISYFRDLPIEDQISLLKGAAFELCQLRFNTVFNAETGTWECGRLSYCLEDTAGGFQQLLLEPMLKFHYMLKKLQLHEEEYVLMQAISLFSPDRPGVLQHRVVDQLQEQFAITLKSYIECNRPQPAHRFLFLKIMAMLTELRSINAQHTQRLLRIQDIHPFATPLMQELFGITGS
Nuclear receptor subfamily 1 group I member 2 (Rattus norvegicus), sequence (Q9R1A7 whole entry, looked up): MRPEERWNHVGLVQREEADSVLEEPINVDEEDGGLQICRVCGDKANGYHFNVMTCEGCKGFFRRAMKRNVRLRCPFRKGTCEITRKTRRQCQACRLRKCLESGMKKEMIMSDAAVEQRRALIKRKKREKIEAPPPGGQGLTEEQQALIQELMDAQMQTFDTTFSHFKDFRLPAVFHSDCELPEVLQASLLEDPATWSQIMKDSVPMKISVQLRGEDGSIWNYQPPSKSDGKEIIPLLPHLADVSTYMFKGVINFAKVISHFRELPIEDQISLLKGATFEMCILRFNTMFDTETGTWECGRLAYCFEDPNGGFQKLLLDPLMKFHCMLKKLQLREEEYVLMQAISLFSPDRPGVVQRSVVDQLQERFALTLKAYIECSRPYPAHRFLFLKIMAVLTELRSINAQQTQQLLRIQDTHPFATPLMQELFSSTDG

Regarding `Nc1c(CC(=O)O)cccc1C(=O)c1ccc(Br)cc1`, the Potency entry in [1], in [2], in assay [3], in [4], in assay [7] and in assay [8] was “inactive” in each case. For the same compound, the Potency result in assay [9], in assay [10], in [11], in assay [12], in [14] and in assay [15] was “inactive” in each case. In addition, in assay [16], the Potency entry was “inactive”. For the same compound, the call in [5] and in assay [6] was inactive. Moreover, the max activation in assay [13] was -2.12%.

On to `CC(C)Nc1ccc(NC(C)C)c2c1C(=O)c1ccccc1C2=O`, for which the Potency in [1] was 11300 nM (active); in [19], 14200 nM (active); in [11], 16000 nM (active). The Potency entry in [2], in [17], in assay [18], in assay [8], in assay [10] and in assay [16] was “inactive” each time.

Regarding `c1ccc(C(O[C@H]2CCCN(CCc3ccc4c(c3)OCO4)C2)c2ccccc2)cc1`, the Potency entry in assay [1], in assay [2], in assay [3], in assay [4], in [18] and in assay [7] was “inactive” each time. Further, the Potency result in assay [8] and in assay [10] was “inactive” throughout. Also, in assay [6], the outcome was inactive. Besides, the Potency in [16] was 2450 nM (active).

Turning to `Cc1nn(C)c(Oc2ccccc2)c1/C=N/OCc1ccc(C(=O)OC(C)(C)C)cc1`, the Potency in assay [1] was 86.3 nM (active); in [19], 86.3 nM (active); in assay [9] it was 15.4 nM (active). The Potency entry in assay [2], in [3], in [4], in assay [18], in assay [7] and in [8] was “inactive” in each case. Moreover, the Potency entry in [10] and in assay [16] was “inactive” throughout. Besides, the call in [5] and in assay [6] was inactive.

As for `CC1OC(=O)C(C)OC1=O` (stereo not drawn), the Potency result in [1], in assay [3], in [17], in assay [4], in assay [18] and in [7] was “inactive” throughout. In addition, the Potency result in [19], in assay [8], in assay [10], in assay [11], in assay [12] and in [16] was “inactive” each time. Moreover, the compound was called inactive in [5] and in assay [6].

With `ClCCOCCOCCCl`, the Potency entry in assay [1], in [3], in assay [17], in assay [4], in [18] and in assay [7] was “inactive” throughout. Besides, the Potency result in assay [19], in assay [10], in assay [11] and in [16] was “inactive” in each case. The call in [5] and in [6] was inactive.

As for `CN(C)c1ccc(/C=C/c2ccc([N+](=O)[O-])cc2)cc1`, the activity change, negative = cytotoxicity in assay [1] was 3.06% [at 8.39 µM]; in assay [3], -5% [at 8.39 µM]; in [17], -0.149% [at 8.39 µM]; in assay [5], 8.79% [at 6.97 µM]; in assay [19] it was -0.583% [at 8.39 µM]; in [11], 14.3% [at 8.39 µM]. Also, the viability change, negative = cytotoxic in [4] is -3.22% [at 6.97 µM]. Also, the activation in assay [18] was -9.78% [at 6.97 µM]; in assay [7], 0.993% [at 5.23 µM]. Besides, the activity, negative = inhibition in [6] is -0.61% [at 4.65 µM]. The caspase activation in [8] was 0.696% [at 8.39 µM]. Moreover, the caspase-3/7 activation in assay [10] was -2.91% [at 8.39 µM].

For the compound `C[C@@H]1C[C@H]2O[C@@]3(O[C@@H]2C(C)(C)O)[C@H](O)[C@@]2(C)[C@@H]4CC[C@H]5C(C)(C)[C@@H](O[C@@H]6OC[C@@H](O)[C@H](O)[C@H]6O)CC[C@@]56C[C@@]46CC[C@]2(C)[C@@H]13`, the Potency entry in [1], in [3], in assay [4], in assay [18], in [7] and in [19] was “inactive” in each case. Also, the Potency result in assay [8], in assay [9], in [10] and in assay [11] was “inactive” throughout. The call in assay [5] and in assay [6] was inactive.
